The results in this text go back to PubChem BioAssay (NCATS).

Assay [1] deals with Cytochrome P450 3A4 (Homo sapiens) (UniProt P08684). Nature of the assay: qHTS Assay for Inhibitors and Substrates of Cytochrome P450 3A4 (AID 884). Further: nearly all actives have a fitted effect of over 50% in size. Further: potency means the concentration at half of the fitted maximal effect. On activity change, negative = inhibition: series mostly up to about 57 µM; on the % scale 0 is the no-effect control and ±100 the full control effect. In outline: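 20 nM human CYP3A4 with 25 uM Luciferin-PPXE (at KM) in 200 mM KPO4, preincubated 10 min with compound; NADPH regeneration started a 60 min RT reaction. Luciferin detected by luminescence, normalized to 57 uM ketoconazole as full inhibition.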
Sequence of Cytochrome P450 3A4 (Homo sapiens) (P08684 whole entry, looked up): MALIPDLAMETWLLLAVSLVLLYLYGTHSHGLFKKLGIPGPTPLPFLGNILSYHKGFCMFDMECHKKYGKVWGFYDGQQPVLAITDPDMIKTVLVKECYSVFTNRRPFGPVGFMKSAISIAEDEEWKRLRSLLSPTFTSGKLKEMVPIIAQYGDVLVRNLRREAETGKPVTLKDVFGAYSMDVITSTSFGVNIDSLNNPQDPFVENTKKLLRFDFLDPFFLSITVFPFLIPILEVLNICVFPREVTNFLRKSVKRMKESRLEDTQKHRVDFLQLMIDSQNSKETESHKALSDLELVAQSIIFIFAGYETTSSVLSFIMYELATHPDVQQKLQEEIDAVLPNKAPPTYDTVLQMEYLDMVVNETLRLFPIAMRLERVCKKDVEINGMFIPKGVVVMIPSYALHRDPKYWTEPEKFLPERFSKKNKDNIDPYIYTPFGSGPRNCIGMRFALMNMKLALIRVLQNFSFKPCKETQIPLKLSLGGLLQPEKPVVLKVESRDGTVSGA
On the technique in general: Quantitative high-throughput screening tests each substance at several concentrations.

Assay [2] concerns the target Cytochrome P450 2D6 (Homo sapiens) (UniProt P10635). Nature of the assay: qHTS Assay for Inhibitors and Substrates of Cytochrome P450 2D6 (AID 891). Further: nearly all actives have a fitted effect of over 60% in size. Further: potency means the concentration at half of the fitted maximal effect.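 On activity change, negative = inhibition: luciferin methyl ether substrate demethylated by CYP2D6 with NADPH regeneration; on the % scale 0 is the no-effect control and ±100 the full control effect.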 The procedure, abridged: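 Human CYP2D6 (5 nM) with 30 uM Luciferin-ME EGE (at Km) in 100 mM KPO4, compound preincubated 10 min, then NADPH regeneration system for 60 min at room temperature. Luciferin read by luminescence; normalized to 1.43 uM quinidine.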

Assay [3] is described as follows: Confirmation and Secondary Assay for Modulators of Hemoglobin Beta Chain Splicing at IVS2 654 locus (AID 910).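 Further: HeLa cells stably carrying EGFP split by mutant beta-globin IVS2-654 intron; % of control where 0% means no effect.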 In outline:
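HeLa cells stably expressing EGFP interrupted by β-globin IVS2-654 intron, seeded overnight in Opti-MEM/2% FCS, then treated 2 days at 37 °C. Restored splicing read as total peak GFP intensity per well by laser scanning cytometry (488 nm excitation, 500–520 nm emission); 500 nM antisense PNA as control.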

Assay [4] can be described thus: Confirmation and Secondary Assay for Modulators of Hemoglobin Beta Chain Splicing at IVS2 705 locus (AID 930).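 Further: HeLa cells stably expressing the EGFP-705 splicing reporter; GFP fluorescence per well restored by corrected splicing of the IVS2-705 intron in EGFP; series mostly up to about 46 µM; % of control where 0% means no effect.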 In outline: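 Per-well GFP, captured at 1 x 8 µm resolution with 488 nm excitation, served as the read-out for HeLa EGFP-705 cells incubated 2 days with test compound versus DMSO.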
In assay [5] the target is Cytochrome P450 2C19 (Homo sapiens) (UniProt P33261). Nature of the assay: qHTS Assay for Inhibitors and Substrates of Cytochrome P450 2C19 (AID 899). Further: nearly all actives have a fitted effect of over 60% in size. Further: potency means the concentration at half of the fitted maximal effect. The procedure, abridged:
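Luminescent read-out of luciferin formed from Luciferin-H EGE (10uM, equal to KM). Enzyme 5nM in 50mM KPO4; compound added, 10 min at 37C, then NADPH regenerating system for 60 min at 37C. Full inhibition defined by 57uM ketoconazole.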

Assay [6] deals with Cytochrome P450 3A4 (Homo sapiens) (UniProt P08684). Nature of the assay: qHTS Assay for Activators of Cytochrome P450 3A4 (AID 885). Further: nearly all actives have a fitted effect of over 65% in size. The procedure, abridged:
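Signal was normalized against complete inhibition by 57 uM ketoconazole. The reaction used 20nM CYP3A4 with 25uM Luciferin-PPXE, 10-min compound preincubation and a 60-min NADPH-supported step at RT.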

Assay [7] is described as follows: qHTS Assay for Identification of Small Molecule Agonists for Hypoxia Response Element Signaling Pathway (AID 914; active means well fitted activation curve with a large enough effect in the signal ratio, with a control signal flat, not every such curve was filed as active; the % refers to the signal ratio; further: % of control where 0% means no effect). The following applies: ME-180 (cervical carcinoma) HRE-bla reporter, beta-lactamase ratio, CoCl2, 17 h; stronger effect = higher value. In outline: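 In Opti-MEM containing 0.5% dialyzed FBS and 10 mM HEPES, ME-180 HRE-bla cells received a compound titration and EC50 CoCl2. They were incubated 17 hours, then CCF4-loaded 2.5 hours at room temperature before ratio reading.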

Values without a mark were called inactive. Results filed as inconclusive are left out. Calls of active or inactive are those of the source. Unless noted, the call rests on the fitted dose curve; in most records, active means well fitted curve in the direction sought with a large enough effect; inconclusive means small, poorly fitted or top-dose-only effect, or another doubt; inactive means no such curve, though single readings can be large; an effect the other way counts as inactive or inconclusive.

Sequence of Cytochrome P450 2D6 (Homo sapiens) (P10635 whole entry, looked up): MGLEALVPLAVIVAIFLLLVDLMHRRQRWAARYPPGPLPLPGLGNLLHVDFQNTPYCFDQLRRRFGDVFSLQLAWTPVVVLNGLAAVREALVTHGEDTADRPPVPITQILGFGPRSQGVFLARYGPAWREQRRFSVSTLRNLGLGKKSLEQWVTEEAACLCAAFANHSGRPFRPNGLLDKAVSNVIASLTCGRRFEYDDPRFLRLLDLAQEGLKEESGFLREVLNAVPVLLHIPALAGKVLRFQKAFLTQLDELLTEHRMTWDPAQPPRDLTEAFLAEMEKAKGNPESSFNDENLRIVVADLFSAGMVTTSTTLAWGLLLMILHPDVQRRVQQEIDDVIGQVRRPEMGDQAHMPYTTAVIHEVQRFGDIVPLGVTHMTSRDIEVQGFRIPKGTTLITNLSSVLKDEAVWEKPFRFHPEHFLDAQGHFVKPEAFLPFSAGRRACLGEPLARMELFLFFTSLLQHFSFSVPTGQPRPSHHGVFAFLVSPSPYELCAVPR
Sequence of Cytochrome P450 2C19 (Homo sapiens) (P33261 whole entry, looked up): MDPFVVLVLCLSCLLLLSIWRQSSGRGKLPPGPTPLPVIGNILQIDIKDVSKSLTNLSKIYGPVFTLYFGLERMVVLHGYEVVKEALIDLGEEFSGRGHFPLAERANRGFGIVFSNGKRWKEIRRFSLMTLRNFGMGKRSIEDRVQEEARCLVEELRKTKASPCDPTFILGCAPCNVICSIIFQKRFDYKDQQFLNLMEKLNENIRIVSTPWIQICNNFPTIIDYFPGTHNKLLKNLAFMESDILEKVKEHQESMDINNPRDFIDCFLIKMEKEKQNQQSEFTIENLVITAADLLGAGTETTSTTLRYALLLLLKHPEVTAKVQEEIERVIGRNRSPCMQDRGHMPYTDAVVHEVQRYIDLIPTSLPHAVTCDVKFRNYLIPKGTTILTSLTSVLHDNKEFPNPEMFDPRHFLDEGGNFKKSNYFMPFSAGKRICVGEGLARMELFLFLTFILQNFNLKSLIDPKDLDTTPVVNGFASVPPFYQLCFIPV

In the case of `COC(=O)NC(c1cccc(F)c1)[C@]1(C(C)=O)CCCC1=O` (some centres undefined), the activity change, negative = inhibition in assay [1] was -13.9% [at 11.4 µM]. Also, the Potency result in assay [2] was “inactive”.
On to `COc1ccc(-c2cc(=O)c3ccccc3o2)cc1OC`, for which the Potency in assay [1] is 7.94 µM (active). Moreover, the compound was classed as inactive in assay [3] and in assay [4].
Consider `COC(=O)NC(CC(C)=O)c1ccco1` (centres undefined), for which the activity change, negative = inhibition in assay [1] is -19.2% [at 11.4 µM]. In addition, the Potency entry in assay [2] and in assay [5] was “inactive” each time.
Regarding `COc1cc(C2NC(C(=O)O)Cc3c2[nH]c2ccccc32)cc(OC)c1OC` (centres undefined), in assay [1], the activity change, negative = inhibition is -17.2% [at 11.4 µM]. In assay [2], the Potency is 1.26 µM (active). The Potency result in assay [5] was “inactive”.
For the compound `CC(=O)c1ccc(OC2C=CC(c3ccc(Cl)cc3)OC2CO)cc1` (centres undefined), the activity change, negative = inhibition in assay [1] is -21.5% [at 11.4 µM]. Besides, the Potency entry in assay [2] is “inactive”. Also, the Potency in assay [5] was 5.01 µM (active).
`CCOC(=O)OCC1OC(c2ccc(C(C)=O)cc2)C=CC1Oc1ccc(-c2ccccc2)cc1` (centres undefined): in assay [1], the activity change, negative = inhibition is -27.8% [at 11.4 µM]. Further, the Potency entry in assay [2] and in assay [5] was “inactive” throughout.
On to `CC(C)CC1OCCC=CC1C` (centres undefined), for which the activity change, negative = inhibition in assay [1] is -2.57% [at 11.4 µM]. In addition, the Potency result in assay [2] and in assay [5] was “inactive” each time.
For `COC(=O)NC(CC(C)=O)c1cccc(C(F)(F)F)c1` (centres undefined), the activity change, negative = inhibition in assay [1] was -14.1% [at 11.4 µM]. The Potency result in assay [2] and in assay [5] was “inactive” each time.
For `C#CCCCO/N=C1/C[C@@H](O)[C@@H](O)[C@@H]2[C@@H]3C(=O)N(C4CCCCC4)C(=O)[C@H]3CC[C@@H]12`, the Potency in assay [1] was 3.16 µM (active). Besides, the activity change, positive = activation in assay [6] was -78.4% [at 11.4 µM]. The activation in assay [7] is -13.1%.
For the compound `CCOC(=O)[C@]1(C(/C=C/c2ccco2)NC(=O)OC)CCCC1=O` (some centres undefined), the activity change, negative = inhibition in assay [1] was -21.5% [at 11.4 µM]. Also, the Potency entry in assay [2] and in assay [5] was “inactive” throughout.
Consider `CC(=O)Oc1c(-c2ccccc2)oc2c(CC=C(C)C)c3c(c(OC(C)=O)c2c1=O)C=CC(C)(C)O3`, for which the Potency in assay [1] was 10 µM (active). For the same compound, the Potency result in assay [6] was “inactive”. Also, in assay [4], the compound was classed as inactive.
Turning to `Cc1ccccc1OC1C=CC(C#Cc2ccc(Br)cc2)OC1CO` (centres undefined), in assay [1], the activity change, negative = inhibition is -26.7% [at 11.4 µM]. Besides, the Potency entry in assay [2] and in assay [5] was “inactive” in each case.
Turning to `COC(=O)[C@@H]1C[C@@]2(O)[C@H](O)[C@H](O)[C@H](O)C[C@H]2N1CC(c1ccccc1)c1ccccc1`, the Potency result in assay [6] was “inactive”.
As for `C=C1C2CC[C@@]3(C)C(c4ccoc4)OC(=O)C[C@@]13OC1CC(OC(C)=O)C(C)(C)C(CC(=O)OC)[C@@]12C` (some centres undefined), the Potency in assay [1] was 1.26 µM (active). In addition, the Potency entry in assay [6] was “inactive”. Besides, in assay [4], the result was inactive.
Turning to `CC(=O)OCC1OC(C#Cc2ccc(C(C)(C)C)cc2)C=CC1OC(C)=O` (centres undefined), in assay [1], the activity change, negative = inhibition is -26.6% [at 11.4 µM]. Also, the Potency result in assay [2] and in assay [5] was “inactive” each time.
Turning to `CCOC(=O)OCC1OC(c2ccccc2)C=CC1OC(=O)OCC` (centres undefined), in assay [1], the activity change, negative = inhibition was -18.7% [at 11.4 µM]. Besides, the Potency result in assay [2] is “inactive”. In assay [5], the Potency was 3.98 µM (active).
Regarding `CSCCC(NC=O)C(=O)NC(CC(C)C)C(=O)NC(Cc1ccccc1)C(=O)O` (centres undefined), in assay [1], the Potency entry was “inactive”. Moreover, in assay [3], the compound was classed as inactive.
As to `CCCCOC(OCCCC)[C@H](O)CSc1ccc2ccccc2c1`, the figures for the Potency in assay [1] and in assay [5] were 5.01 µM (active) and 3.16 µM (active), respectively.
Regarding `C[C@]12CCC3c4ccc(O)cc4CCC3C1CCC2OC(=O)CCC1CCCC1` (some centres undefined), the Potency entry in assay [1] is “inactive”. Further, the call in assay [3] and in assay [4] was inactive.
Consider `COc1ccc(/C=C/C(=O)c2ccccc2O)cc1`, for which the activity change, negative = inhibition in assay [1] was -17.2% [at 11.4 µM]. Besides, the Potency was 3.16 µM (active) in assay [2] and 1.26 µM (active) in assay [5].
The corresponding values for `CCOC(=O)OCC1OC(C#Cc2ccc(C(C)(C)C)cc2)C=CC1OC(=O)OCC` (centres undefined) are -12.4% [at 11.4 µM], “inactive” and “inactive”.
On to `COc1ccc(/C=C/C(=O)c2cc(O)ccc2O)cc1`, for which the Potency entry in assay [1] is “inactive”. Moreover, in assay [4], the compound was called inactive.
Consider `C=CCCCCCCCCCCCC(O)CC(O)COC(C)=O` (centres undefined) (tested in a mixture with another compound), for which the Potency entry in assay [1] is “inactive”. Further, the compound was classed as inactive in assay [3] and in assay [4].
For the compound `COC(=O)NC(/C(C(=O)OC)=C(\C)NCc1ccccc1)c1ccc(Cl)cc1` (centres undefined), the activity change, negative = inhibition in assay [1] is -24.6% [at 11.4 µM]. Further, the Potency in assay [5] is 5.01 µM (active).
For `O=C(N/N=C1/C[C@@H](O)[C@@H](O)[C@@H]2[C@H]3C(=O)N(c4ccc(F)cc4F)C(=O)[C@@H]3CC[C@H]12)OCc1ccccc1`, the activity change, positive = activation in assay [6] is -37% [at 11.4 µM].
On to `COC(=O)NC(CC(C)=O)c1ccc(F)cc1` (centres undefined), for which the activity change, negative = inhibition in assay [1] is -12% [at 11.4 µM]. The Potency entry in assay [2] and in assay [5] was “inactive” in each case.
For the compound `NC(C(=O)O)C(O)C(=O)O` (centres undefined), in assay [1], the Potency result was “inactive”. Also, the compound was called inactive in assay [3] and in assay [4].
As for `COc1ccc(COC(=O)N/N=C2/C[C@@H](O)[C@@H](O)[C@@H]3[C@@H]4C(=O)N(c5cccc(Oc6ccccc6)c5)C(=O)[C@H]4CC[C@H]23)cc1`, in assay [1], the Potency was 3.16 µM (active). Moreover, the activity change, positive = activation in assay [6] is -68.2% [at 11.4 µM]. In assay [7], the activation is -10.1%.
For `COc1cc(OC)c2c(OC)c(-c3ccc4c(c3)OCO4)c(=O)oc2c1`, the Potency in assay [1] was 2.51 µM (active). Further, the Potency result in assay [6] is “inactive”. Further, in assay [4], the compound was called inactive.
`C=CC(C1=CC(=O)C(OC)=CC1=O)c1ccc(OC)cc1` (centres undefined): in assay [1], the Potency was 25.1 µM (active). Besides, in assay [6], the Potency result was “inactive”. Besides, the compound was classed as inactive in assay [4].
As for `CCOC(=O)OCC1OC(c2ccccc2)C=CC1Oc1ccc(F)cc1C` (centres undefined), the activity change, negative = inhibition in assay [1] was -28.9% [at 11.4 µM]. For the same compound, the Potency result in assay [2] is “inactive”. In addition, in assay [5], the Potency is 2 µM (active).
